Screen size: about 68,000 compounds; about 25 (0.04%) showed an effect of 50% or more. What follows is part of a selection rich in strong results, with near analogues and random picks from the rest.
What follows are compounds tested against T1, Methionyl-tRNA synthetase, putative (Leishmania donovani (strain BPK282A1)) (UniProt E9BF75) (assay: Leishmania donovani Methionine tRNA synthetase (LdMetRS):v6. Primary screen assay).
T1 sequence (whole entry): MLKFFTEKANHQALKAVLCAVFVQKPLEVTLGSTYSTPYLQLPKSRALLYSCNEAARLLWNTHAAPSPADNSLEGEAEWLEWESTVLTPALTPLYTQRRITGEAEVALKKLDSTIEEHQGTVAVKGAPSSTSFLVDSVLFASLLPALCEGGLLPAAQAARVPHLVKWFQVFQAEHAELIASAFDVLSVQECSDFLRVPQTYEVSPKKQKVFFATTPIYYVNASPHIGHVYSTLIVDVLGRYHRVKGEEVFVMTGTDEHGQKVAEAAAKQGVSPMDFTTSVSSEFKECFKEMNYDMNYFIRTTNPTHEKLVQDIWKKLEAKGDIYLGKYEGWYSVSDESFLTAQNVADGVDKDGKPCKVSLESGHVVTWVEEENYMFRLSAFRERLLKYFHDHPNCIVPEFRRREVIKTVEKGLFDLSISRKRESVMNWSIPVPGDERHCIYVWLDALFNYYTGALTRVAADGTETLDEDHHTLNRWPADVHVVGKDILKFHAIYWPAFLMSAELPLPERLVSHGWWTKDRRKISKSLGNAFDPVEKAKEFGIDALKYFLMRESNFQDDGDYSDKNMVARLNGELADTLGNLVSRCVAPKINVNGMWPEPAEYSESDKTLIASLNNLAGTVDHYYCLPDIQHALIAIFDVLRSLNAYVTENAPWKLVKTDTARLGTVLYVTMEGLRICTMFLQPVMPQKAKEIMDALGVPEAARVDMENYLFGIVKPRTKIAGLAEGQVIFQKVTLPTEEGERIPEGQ
Type: functional
Set-up: conc 80 nM, time 150 minutes

| SMILES | inhibition [%] |
| --- | --- |
| Cc1occc1C(=O)N1C[C@@H]2OCCN(c3ncccn3)[C@@H]2C1 | 9.59 |
| Cc1ncc(CNc2cnccc2CO)s1 | 11.8 |
| O=C(NCc1ccco1)[C@H]1CC[C@@H]2[C@@H](CCN2c2ncccn2)O1 | 3.27 |
| O=C(C[C@@H]1COC[C@H]2CN(Cc3ccc(F)cc3)C[C@@H]12)N1CCCC1 | 13 |
| CC(=O)N1CC[C@@]2(C(=O)Nc3ccccc3)CCN(S(C)(=O)=O)CC[C@@H]12 | 8.93 |
| O=C(NC1CC1)[C@H]1CC[C@@H]2[C@@H](CCN2Cc2ccsc2)O1 | 6.67 |
| CC1COc2ccccc2N1C(=O)c1cscn1 (stereo unspecified) | 12.4 |
| OCC1N(Cc2ccc(F)cc2)[C@H]2CC[C@]1(O)CC2 (stereo partly specified) | 12.3 |
| O=C(NCC1CCOCC1)[C@@H]1CC[C@@H]2[C@@H](CCN2Cc2ccncc2)O1 | 19.3 |
| CNC(=O)[C@@H]1C[C@H]2CN(C(=O)c3ccco3)C[C@H]2N1C(C)C | 14.5 |
| O=C(Cn1ccc(=O)cc1)N1C[C@H]2CC[C@@H]1CN(c1ncccn1)C2 | 15.1 |
| Cc1ccc(N2CCO[C@H]3CN(C(=O)c4cccc(C)n4)C[C@H]32)nn1 | 5.75 |
| CNc1cc(-c2cccc(CN)c2)c2cc[nH]c2n1 | 53 |
| COCCNC(=O)c1ccc2ccc(N(C)CC3CC3)n2c1 | 22.1 |
| Cc1nc([C@@H]2C[C@@H]3CCN(C(=O)Cc4ccsc4)C[C@H]3O2)no1 | 8.15 |
| Cc1ccc(CN2CCN(CC3CC3)[C@@H]3CS(=O)(=O)C[C@@H]32)cc1C | 15.6 |
| CNS(=O)(=O)c1ccc(CNC(=O)C2CCCO2)cc1 (stereo unspecified) | -0.269 |
| CCC1=N[C@@]2(CC[C@@H]3CN(C(=O)NC(C)C)C[C@@H]32)C(=O)N1C | 12.4 |
| Cc1nc(CN2C[C@@H]3CN(C(=O)c4ccnnc4)C[C@@H]3C2=O)cs1 | 13.1 |
| N#Cc1cccc(C(=O)N2CC[C@H]3[C@H]2CCN3CC2CCOCC2)c1 | 9.34 |
| CC(C)c1nc(N2CCC(N3CCCC(O)C3)CC2)c2cnn(C)c2n1 (stereo unspecified) | 14.7 |
| Cc1noc([C@@]23CCO[C@@H]2CCN(C(=O)c2cc(C)c(C)s2)C3)n1 | 8.14 |
| COCCN1C(=O)CC[C@@H]2[C@H]1CCN2C(=O)C1CCOCC1 | 7.27 |
| O=C(N1CCC(O)(C(F)(F)F)C1)C1(c2ccc(Cl)cc2)CC1 (stereo unspecified) | 8.1 |
| CN(C)CCNC(=O)c1ccc2ccc(N(C)CC3CC3)n2c1 | 25.3 |
| NCC1CCN(C2CCN(c3ccc(-c4ccco4)cc3)CC2)C1 (stereo unspecified) | 52.7 |

| SMILES | inhibition [%] |
| --- | --- |
| CCn1nc(C)c(CNCCn2cc(C)cn2)c1C | -6.21 |
| CN1CCC(CO[C@H]2CN(C(=O)c3cccn3C)[C@@H]3COC[C@H]23)CC1 | 8.4 |
| O=C(NCc1ccco1)[C@@]12CCO[C@@H]1CCN(Cc1ccccn1)C2 | 16.3 |
| O=C([C@@H]1C[C@H]2[C@H](CCN2Cc2nccs2)O1)N1CCOCC1 | 12.4 |
| COCC(=O)N1C[C@H]2CC[C@@]3(N=C(c4ccccc4)NC3=O)[C@H]2C1 | 8.15 |
| CC(CN1CCCC1=O)NC(=O)c1ccc(-c2ccco2)[nH]c1=O (stereo unspecified) | 16.8 |
| O=C(NC1CC1)N1C[C@@H]2CCN(C(=O)c3cscn3)[C@@H]2C1 | 0.546 |
| COCC(=O)N1C[C@@H]2CCCO[C@@H]2[C@H](N(C)Cc2ccco2)C1 | -6.25 |
| COc1cc(CN2CCN(CC3CC3)[C@@H]3CS(=O)(=O)C[C@@H]32)cc(OC)c1 | 7.26 |
| CC(C)N1CCN(c2ccc3ccc(C(=O)NC4CCCC4)cn23)CC1 | 30.2 |
| Cn1cc(CN2CC[C@H]3O[C@@H](C(=O)NC4CC4)CC[C@H]32)cn1 | 3.76 |
| N#Cc1cccc(CN2C[C@H](NC(=O)C3CC3)[C@H]3OCCC[C@H]32)c1 | 10.6 |
| O=S1(=O)C[C@@H]2[C@H](C1)N(Cc1cc(F)cc(F)c1)CCN2CCO | 1.27 |
| CC1CCN(c2ccc(C(=O)N3CCCC3c3nncn3C)cn2)CC1 (stereo unspecified) | 4.75 |
| CCn1cnnc1CCNC(=O)CCNC(=O)c1ccccc1F | 17.3 |
| Cc1ocnc1C(=O)N1CCN(Cc2ccccc2)[C@@H]2CS(=O)(=O)C[C@@H]21 | 11.8 |
| CC(C)=CCN1C[C@@H]2CN(C(=O)c3cnccc3C)C[C@]2(C(=O)O)C1 | 8.52 |
| CNC(=O)[C@@H]1[C@@H](c2ccccc2)CN2CCN(Cc3ccco3)C[C@H]12 | 0.822 |
| N#Cc1ccccc1CN1C[C@H]2CC[C@@H]1CN(C(=O)c1cccnc1)C2 | 15.4 |
| C=C1C(C)(C)[C@H]2CC[C@]1(C(=O)N1CCC(Cn3cc(CO)nn3)CC1)C2 | 11.7 |
| CS(=O)(=O)NC[C@]12COC[C@H]1CN(Cc1ccc3c(c1)OCO3)C2 | 15.2 |
| COc1cccc(-c2noc3c2CN(c2ncnc4c2CCC4)CC3)c1 | 52.3 |
| Cc1cnc(CN2C[C@H]3C[C@H](Oc4ccccc4)C[C@H]3C2)cn1 | 0 |
| Cc1cnn(CCNCc2c(C)nn(C)c2Cl)c1 | 15.4 |
| Cc1cccc(CN2CC[C@H]3CO[C@H](CNC(=O)N(C)C)[C@H]3C2)c1 | 3.76 |
